Screens (PubChem)
DT40 TDP1 no CPT: qHTS for Inhibitors of human tyrosyl-DNA phosphodiesterase 1 (TDP1): qHTS in cells in absence of CPT. DT40 Tdp1-/- hTDP1 cells, no CPT, ATP luminescence, 48 h. 420,000 tested, 15% active. AID 686978, 2013. Potency, µM (titrated, usually from 46.2 µM), without a hit: top-dose activity change, negative = growth inhibition, usual class: inhibitors; also: nearly all actives have a fitted effect of over 55% in size
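Readout: luminescence from CellTiter-Glo after 30 min in the dark at RT. Cells: DT40 Tdp1-/- with stable hTDP1, 400/well. Exposure: compounds alone, ≥48 hr, 37 °C.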
VP16 counter: inhibits Gal4-VP16 luciferase reporter, ROR gamma counter-screen. Drosophila S2 Gal4-VP16 UAS-luciferase, luminescence, 20 h. Potency, µM (highest dose often 53.6 µM), without a hit: top-dose activity, negative = inhibition, usual class: inhibitors. 310,000 tested, 3.5% active;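 also: Gal4-VP16 expression switched on by copper sulfate through the metallothionein promoter; nearly all actives have a fitted effect of over 50% in size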
ALOX12 inh: blocks human arachidonate 12S-lipoxygenase; purified 12hLO, xylenol orange hydroperoxide absorbance; 580,000 tested, 1.1% active; Potency, µM (titrated, usually from 108 µM), for inactives: top-dose activity change, negative = inhibition, hits mostly inhibitors; AID 1671190
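Purified human 12hLO (150 nM final) in 25 mM Hepes, 0.01% Triton X-100, pH 7.0 was preincubated 15 min at room temperature with compound. Then 40 uM arachidonic acid was added, 30 min. Hydroperoxide was read by Fe-XO absorbance ratio 573/405 nm.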
DT40 TDP1 CPT: growth inhibition of DT40 Tdp1-/-;hTDP1 cells with camptothecin (screen for TDP1 inhibitors); chicken DT40 Tdp1-/-;hTDP1 cells + 20 nM CPT, ATP luminescence, 48 h; Potency, µM (series often up to 46.2 µM), for inactives: at the top dose activity change, negative = growth inhibition, usual class: inhibitors; 420,000 tested, 12% active; AID 686979; also: nearly all actives have a fitted effect of over 55% in size
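Chicken DT40 Tdp1-/- cells complemented with human TDP1, 400 cells/well, exposed to compounds plus 20 nM camptothecin for at least 48 h at 37 C; viability read as ATP content by CellTiter-Glo luminescence.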
RORg inh: inhibitors of mouse ROR gamma transcriptional activity | AID 2551 | Drosophila S2 Gal4-RORgamma UAS-luciferase reporter, 20 h | Potency, µM (top dose mostly 53.6 µM), without a hit: at the top dose activity change, negative = inhibition, usual class: inhibitors | 310,000 tested, 5.4% active; also: nearly all actives have a fitted effect of over 60% in size
Target sequence (P51450 whole entry, looked up, the tested form may be a part): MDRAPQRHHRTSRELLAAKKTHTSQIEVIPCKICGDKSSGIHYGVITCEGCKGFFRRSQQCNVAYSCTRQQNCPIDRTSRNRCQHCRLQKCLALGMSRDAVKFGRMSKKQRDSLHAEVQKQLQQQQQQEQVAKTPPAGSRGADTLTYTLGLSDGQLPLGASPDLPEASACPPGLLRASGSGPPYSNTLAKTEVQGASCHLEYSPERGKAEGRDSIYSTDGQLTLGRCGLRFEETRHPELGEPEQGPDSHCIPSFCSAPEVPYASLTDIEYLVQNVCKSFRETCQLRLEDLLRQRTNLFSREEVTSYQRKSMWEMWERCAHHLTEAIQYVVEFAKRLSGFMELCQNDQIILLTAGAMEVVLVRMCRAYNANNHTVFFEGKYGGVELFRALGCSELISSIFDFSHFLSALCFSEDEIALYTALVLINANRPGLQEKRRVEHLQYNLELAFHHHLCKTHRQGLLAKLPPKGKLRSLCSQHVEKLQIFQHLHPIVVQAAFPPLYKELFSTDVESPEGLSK
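Using a luciferase readout, inhibitors were identified by reduced reporter activity in Drosophila cells coexpressing a copper-inducible Gal4–ROR gamma fusion and UAS-driven Photinus luciferase, incubated 20 hr after 700 uM copper sulfate.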
ELG1 DNA repair: inhibitors of ELG1-dependent DNA repair in HEK293T cells. HEK293T ELG1-luciferase reporter, luminescence, 16 h; DNA damage induced by 5-fluorouridine. Potency, µM (doses to about 46.1 µM), inactives show at the top dose activity change, negative = inhibition, actives largely listed as inhibitors. 330,000 tested, 2.3% active; also: nearly all actives have a fitted effect of over 55% in size
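Quantitative HTS, concentration-response format. 2,000 cells/well co-treated with 5-fluorouridine and compound, 16 hr in 5% CO2 at 37 °C; ONE-Glo luminescence read after 30 min.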
* hit, by the source's call; i = inactive; ? = inconclusive; . = not tested or not shown; ! = not confirmed by another sample; [ ] = remark or other dose. A selection: hits, their analogues and other compounds. The true share with any hit is near 15%. Calls follow the shape of the dose curve; as a rule, active = well fitted curve in the direction sought with a large enough effect; inconclusive = small, poorly fitted or top-dose-only effect, or another doubt; inactive = no such curve, though single readings can be large; an effect the other way counts as inactive or inconclusive. % is scaled to controls: 0 for no effect and ±100 for the full control effect; potency is read from the fitted curve at half-maximal effect.

SMILES	DT40 TDP1 no CPT	VP16 counter	ALOX12 inh	DT40 TDP1 CPT	RORg inh	ELG1 DNA repair
Cc1ccc(S(=O)(=O)N2CCCC(Cn3c(C4CC4)nc4cccnc43)C2)c(C)c1 (stereo not drawn)	.	.	-8%	.	.	.
Cc1sc2nc(CN(C(=O)NC3CCCCC3)C3CCCC3)[nH]c(=O)c2c1C	16µM*	14µM*	16%	?	8.9µM*	21µM*
OC(COc1c(F)cc(Br)cc1F)CN1CCN(c2ccc(F)cc2)CC1 (stereo not drawn)	18µM*	?	?	?	3%	-27%
O=C(N/N=C\c1ccc(Cl)s1)c1ccc(Cn2cccn2)o1	?	-98%	-11%	?	10µM*	17%
COc1ccc(CCNc2nc(-c3cc(OC)c(OC)c(OC)c3)cs2)cc1OC	.	.	7.9µM*	.	.	.
CC(C)N(C(=O)COC(=O)c1cccc(S(=O)(=O)N2CC3(C)CC2CC(C)(C)C3)c1)C(C)C (stereo not drawn)	?	.	-41%	23µM*	.	-1%
O=C(O)CC1CCC(=C(Cl)Cl)C1 (stereo not drawn)	2.9µM*	?	?	1µM*	?	?
COc1ccc(-c2noc(CN3CCN(c4cccc(Cl)c4)CC3)n2)cc1	?	.	-6%	?	.	.
COc1cccc(CNC(=O)C2CCN(c3nnc(-n4c(C)ccc4C)s3)CC2)c1	15µM*	.	-25%	?	.	.
COCCNS(=O)(=O)c1cccc2c1CN(C(=O)CCn1cncn1)CC2	.	.	22%	.	.	.
COc1ccc(C)cc1NC(=O)N1CCN(c2nnc(C)c3c(C)n(-c4ccccc4)nc23)CC1	-17%	.	-24%	-2%	.	.
O=S1(=O)CCO[C@H]2Cc3ccccc3[C@H]2N1Cc1cccc(F)c1	-4%	-6%	2%	21µM*!	6%	-5%
O=C(Nc1cccc(C(F)(F)F)c1)C1CCN(c2nnc(-n3cccc3)s2)CC1	21µM*	.	-23%	?	.	.
COc1ccc(C(=O)N2C[C@@H](Oc3ccccc3)C[C@H]2C(=O)N2CCOCC2)c(OC)c1	.	.	7%	.	.	.
CCOc1cc(C(=O)OCC(=O)c2c(C)[nH]c3ccccc23)ccc1OCC(=O)N1CCOCC1	?	-7%	-15%	?	17%[10 µM]	16µM*
COC(=O)c1sccc1NC(=O)Nc1cccc([N+](=O)[O-])c1	10%	?	11%	2%	?	0%
COc1ccc(C(=O)N2CC3CC(C2)[C@H]2CCCC(=O)N2C3)cn1 (stereo partly drawn)	.	.	15%	.	.	.
Cc1nnc2ccc(-c3cccc(NS(=O)(=O)c4ccccc4[N+](=O)[O-])c3)nn12	15µM*	.	-7%	23µM*	.	?
O=C(OCC(=O)N1CCCCCC1)c1ccc([N+](=O)[O-])cc1Cl	19%	2%	2%	1%	-22%	9%
CCC1=NN(C(=O)COc2ccccc2)C(O)(c2ccc(Br)cc2)C1 (stereo not drawn)	21µM*	-12%	-12%	?	-12%	?
COCCn1c(SCC(=O)NC(=O)NC2CCCCC2)nc2ccccc2c1=O	15µM*	.	84%	?	.	?
CCOC(=O)c1cc(-c2ccccc2)sc1NC(=O)C(C)Sc1nnc(N)s1 (stereo not drawn)	?	?	-7%	?	5%	23µM*
COC(=O)c1ccc(CSc2nc3c([nH]c4ccccc43)c(=O)n2-c2ccc(Cl)cc2)o1	?	.	-31%	?	.	.
Cc1cccc(C2(C(=O)C(C#N)C(=O)Nc3ccccc3F)CC2)c1 (stereo not drawn)	.	.	-3%	.	.	.
CC[C@@]12C(=O)N(c3cccc(Cl)c3)C(=O)N1[C@H](c1ccc(Br)cc1)[C@@H]1C(=O)N(C(C)(C)C)C(=O)[C@@H]12	16µM*	.	?	26µM*	.	-1%
SMILES	DT40 TDP1 no CPT	VP16 counter	ALOX12 inh	DT40 TDP1 CPT	RORg inh	ELG1 DNA repair
Cc1ccc(Cc2cnc(NC(=O)/C(C#N)=C/c3ccc(-c4ccccc4[N+](=O)[O-])o3)s2)cc1	?	4.5µM*	-16%	?	2.2µM*	-5%
CCOC(=O)C1(CCc2ccccc2)CCN(C(=O)c2occc2C)CC1	15µM*	-15%	?	?	27%	?
COc1ccc(C(=O)Oc2cccc(/C=N/NC(N)=S)c2)cc1	?	10µM*	40µM*	?	16µM*	1%
COc1cc(CN(C(=O)Nc2ccccc2)c2ccccn2)cc(OC)c1OC	?	.	-7%	-26%	.	.
Cc1cccc(N2CCN(C(=O)C(C)n3nc(C)n4c(cc5occc54)c3=O)CC2)c1C (stereo not drawn)	18µM*	-2%	?	?	-16%	?
CCn1ncc(C2=NOC(C(=O)Nc3cccc(C(C)=O)c3)C2)c1C (stereo not drawn)	21µM*	0%	-1%	?	2%	-21%
CCc1cc(OCCCCNCc2ccccc2)ccc1Cl	18µM*	-23%	?	21µM*	2%	-2%
COc1ccc(OC)c(NC(=O)N2CC3CCCN3c3ccccc32)c1 (stereo not drawn)	23µM*	.	?	?	.	.
CCOc1ccccc1NC(=O)c1ccc(OCC(=O)N2CCOCC2)c(OC)c1	3%	.	174%	-12%	.	7%
CC(C)n1nc(C(=O)N2CCCc3ccccc32)c2ccccc2c1=O	.	.	0%	.	.	.
COc1cccc(NC(=O)COc2ccc(Br)c(C)c2)c1	-9%	1%	98%	-4%	2%	?
COC(=O)c1ncoc1-c1ccccc1C(=O)N1CCN(c2ccccc2)CC1	.	.	2%	.	.	.
Nc1c(Cl)cc(C2=NCCn3nc4cc([N+](=O)[O-])ccc4c32)cc1Cl	18µM*	.	-3%	?	.	?
COc1cc(/C=N/Nc2nc(C)cc(C)n2)ccc1OC(=O)c1ccco1	-14%	-1%	24%	-24%	-18%[10 µM]	14%
CCc1ccc(N2CSC3=C(C#N)C(c4cccs4)CC(=O)N3C2)cc1 (stereo not drawn)	16µM*	15%	.	?	37%	?
COc1ccc(CCNC(=O)CCc2c(C)c3cc4c(C)coc4cc3oc2=O)cc1	?	.	0%	?	.	.
CCc1cccc(NC(=O)N2CCC(n3cnnc3C3CC3)C2)c1 (stereo not drawn)	.	.	1%	.	.	.
O=C(Nc1ccc(F)c(Cl)c1)c1cc(C2CCCCN2C(=O)CCc2ccccc2)on1 (stereo not drawn)	?	.	-44%	15µM*	.	.
O=[N+]([O-])c1ccc2c(c1)-c1ccccc1C2O (stereo not drawn)	13µM*	.	7.1µM*	?	.	.
CCCCc1nn2c(=O)cc(CSCC(=O)Nc3ccccc3C)nc2s1	.	.	10%	.	.	.
